Data on one compound can be found in PubChem BioAssay AID2283172 (EPA ToxCast).

Activity calls are given as the source filed them. How the source made its calls: active means hit-call score of the fitted dose curve at least 0.9, where 1 is the maximum; inactive means score below 0.9.

The target in this test is human LYN Proto-Oncogene, Src family Tyrosine Kinase (LynB), LYN (gene 4067) (UniProt P07948). Nature of the test: NVS_ENZ_hLynB: NovaScreen (NVS) Enzymatic Assay for human LYN Proto-Oncogene, Src family Tyrosine Kinase (LynB). The procedure: NVS_ENZ_hLynB is a biochemical, single-readout assay that uses extracted gene-proteins in a cell-free assay. Measurements were taken 1 hour after chemical dosing in a 384-well plate.NVS_ENZ_hLynB is one of one assay component(s) measured or calculated from the NVS_ENZ_hLynB assay. It is designed to make measurements of enzyme activity, a form of enzyme reporter, as detected with fluorescence intensity signals by Fluorescence and electrophoretic mobility shift technology.Data from the assay component NVS_ENZ_hLynB was analyzed into 1 assay endpoint. This assay endpoint, NVS_ENZ_hLynB, was analyzed in the positive analysis fitting direction relative to DMSO as the negative control and baseline of activity. Using a type of enzyme reporter, loss-of-signal activity can be used to understand changes in the enzymatic activity as they relate to the gene LYN. Furthermore, this assay endpoint can be referred to as a primary readout, because this assay has produced multiple assay endpoints where this one serves a enzymatic activity function. To generalize the intended target to other relatable targets, this assay endpoint is annotated to the kinase intended target family, where the subfamily is non-receptor tyrosine kinase. […]
human LYN Proto-Oncogene, Src family Tyrosine Kinase (LynB), LYN (gene 4067), sequence (P07948 whole entry, looked up): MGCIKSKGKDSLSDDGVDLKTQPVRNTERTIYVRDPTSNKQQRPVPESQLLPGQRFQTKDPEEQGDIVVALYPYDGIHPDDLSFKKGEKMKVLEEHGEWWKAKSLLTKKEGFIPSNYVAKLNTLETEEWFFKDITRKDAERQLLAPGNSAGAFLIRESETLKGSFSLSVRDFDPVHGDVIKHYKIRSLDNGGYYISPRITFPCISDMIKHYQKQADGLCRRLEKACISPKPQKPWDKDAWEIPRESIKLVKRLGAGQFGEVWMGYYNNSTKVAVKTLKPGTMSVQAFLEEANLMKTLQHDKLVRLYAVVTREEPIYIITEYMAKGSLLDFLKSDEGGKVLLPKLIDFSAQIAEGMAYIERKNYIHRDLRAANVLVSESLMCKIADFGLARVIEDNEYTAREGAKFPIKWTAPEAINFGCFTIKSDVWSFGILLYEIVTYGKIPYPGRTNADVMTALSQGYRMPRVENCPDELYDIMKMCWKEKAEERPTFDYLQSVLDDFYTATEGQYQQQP
With `CCOCN(C(=O)CCl)c1c(C)cccc1CC`, the result was inactive.
